In the library only some 8.1% were active in any assay of this set; here they are far more common.
PD-1 reverse act = reversal of PD-1 mediated T-cell inhibition. primary human CD4 T cells, PD-L1 beads, CellTiter-Glo 96 h. activation, % (concentration not given with the values). 29,000 tested, under 10 active; call rule not given here;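 note: 0% = median vehicle wells and 100% = positive control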
MITF inh = blocks MITF activity | TRPM1 promoter luciferase, luminescence, 24 h | inhibition, % (test concentration not listed) | 37,000 tested, 0.28% active | AID 2240; in the data active = inhibition above about 85%; inconclusive = no clear call, values can overlap the other calls; inactive = below about 68%;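 note: human melanocyte line stably carrying TRPM1 promoter luciferase reporter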
Hedgehog inh = blocks Sonic Hedgehog signaling; Shh-LIGHT2 Gli-luciferase reporter, 30 h; inhibition, % (concentration not given with the values); 22,000 tested, 2.1% active; AID 2313;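 active = mean inhibition across valid replicates above about 65%, limit read from the data; inconclusive = mean under the limit, yet half or more replicates past it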;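 note: pathway switched on by Shh-conditioned medium diluted 1 in 25 in low serum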
NOMO-1 viab = STK33 inhibitor candidate reducing NOMO-1 cell viability | NOMO-1 AML viability, CellTiter-Glo luminescence, 72 h | inhibition, % (no concentration beside the values) | 37,000 tested, 7.5% active | AID 2330; in the data active = inhibition above about 80%; inconclusive = no clear call, values can overlap the other calls
Starred values were filed as active, the others as inactive.

C[C@H](CO)N1C[C@H](C)[C@@H](CN(C)S(=O)(=O)c2ccc(Cl)cc2)Oc2c(NC(=O)c3nc4ccccc4s3)cccc2C1=O was read as PD-1 reverse act -6.1, MITF inh 24.6, Hedgehog inh 4.9 and NOMO-1 viab 117.3*.
`COC(=O)c1cc(N2C(=O)C3C4C=CC(C)(O4)C3C2=O)ccc1Cl` (centres undefined) gave PD-1 reverse act -47.2, MITF inh -2.0, Hedgehog inh 23.0 and NOMO-1 viab 113.0*.
`O=C(OCCn1ncc2ccccc2c1=O)c1ccc(F)cc1Cl` gave PD-1 reverse act -0.7, MITF inh -14.0, Hedgehog inh -6.9 and NOMO-1 viab -7.1.
Screening Cc1ccc(C(C)C)c(OCCSc2nc3ncnc(N)c3[nH]2)c1 returned PD-1 reverse act -0.9, MITF inh 51.5 and NOMO-1 viab 13.6.
C[C@H]1CN([C@@H](C)CO)C(=O)Cc2cc(NS(C)(=O)=O)ccc2O[C@@H]1CN(C)Cc1ccc(C(=O)Nc2ccccc2N)cc1 was read as PD-1 reverse act 0.2, MITF inh -7.2 and NOMO-1 viab 16.2.
For Cc1cc(Cl)ccc1OCC(O)CN1CCC(CN2C(=O)c3cccc4cccc(c34)C2=O)CC1 (centres undefined) the results were MITF inh 0.5 and NOMO-1 viab 119.2*.
For COC(=O)C1=COC(OC2OC(CO)C(O)C(O)C2O)C2C1C(O)CC2(C)OC(C)=O (centres undefined) the results were PD-1 reverse act 1.4, MITF inh -2.4, Hedgehog inh -16.5 and NOMO-1 viab 4.6.
`CC(=O)Nc1ccc(NC(=O)CCCN2C(=O)c3ccccc3C2=O)cc1` gave PD-1 reverse act 0.7, MITF inh -20.5 and NOMO-1 viab -28.2.
`C[C@@H]1CN([C@H](C)CO)C(=O)Cc2cc(NS(C)(=O)=O)ccc2O[C@H]1CN(C)Cc1ccc(C(=O)Nc2ccccc2N)cc1` gave PD-1 reverse act -0.4, MITF inh -3.4 and NOMO-1 viab 22.0.
C[C@@H]1CN([C@@H](C)CO)C(=O)c2cccc(NC(=O)c3nc4ccccc4s3)c2O[C@@H]1CN(C)S(=O)(=O)c1ccc(Cl)cc1 was read as PD-1 reverse act -2.2, MITF inh 60.0, Hedgehog inh 19.5 and NOMO-1 viab 113.1*.
Screening C[C@H](CO)N1C[C@H](C)[C@H](CN(C)Cc2ccc3c(c2)OCO3)Oc2ccc(NC(=O)Nc3ccc(F)cc3)cc2C1=O returned PD-1 reverse act -1.7, MITF inh -12.2, Hedgehog inh 31.2 and NOMO-1 viab 88.9*.
`C[C@@H]1CN([C@@H](C)CO)C(=O)c2cccc(NC(=O)C3CC3)c2O[C@H]1CN(C)Cc1ccc(C(=O)Nc2ccccc2N)cc1` gave PD-1 reverse act -0.8, MITF inh 17.5 and NOMO-1 viab 73.0.
`CS(=O)(=O)N(CC(=O)Nc1cccnc1)c1cccc(Br)c1` gave PD-1 reverse act 2.8, MITF inh -12.2 and NOMO-1 viab -10.5.
For C[C@H]1CN([C@@H](C)CO)C(=O)c2cc(NC(=O)Nc3ccc(C(F)(F)F)cc3)ccc2O[C@H]1CN(C)Cc1ccc(C(F)(F)F)cc1 the results were PD-1 reverse act -0.5, MITF inh 32.8, Hedgehog inh -23.3 and NOMO-1 viab 115.2*.
`C[C@H](CO)N1C[C@H](C)[C@H](CN(C)Cc2ccc(C(=O)Nc3ccccc3N)cc2)Oc2ccc(NC(=O)Nc3ccc4c(c3)OCO4)cc2CC1=O` gave PD-1 reverse act -4.8, MITF inh 11.8 and NOMO-1 viab 126.9*.
For Cc1c(NC(=O)CN(c2ccc(Br)cc2)S(C)(=O)=O)cccc1[N+](=O)[O-] the results were PD-1 reverse act -0.9, MITF inh -23.3 and NOMO-1 viab 12.2.
For CC1(C)CC[C@]2(C(=O)OC3OC(CO)C(O)C(O)C3O)CC[C@]3(C)C(=CCC4[C@@]5(C)CC[C@H](OC6OC(C(=O)O)C(O)C(O)C6O)C(CO)(CO)C5CC[C@]43C)[C@@H]2C1 (some centres undefined) the results were PD-1 reverse act -2.8, MITF inh 39.9, Hedgehog inh 27.2 and NOMO-1 viab 119.9*.
C[C@H]1CN([C@@H](C)CO)C(=O)Cc2cc(NC(=O)Nc3ccc(F)cc3)ccc2O[C@@H]1CN(C)Cc1ccc(C(F)(F)F)cc1 was read as MITF inh 14.3, Hedgehog inh -13.1 and NOMO-1 viab 117.3*.
For O=C(/C=C/Sc1ccccn1)c1ccccc1 the results were PD-1 reverse act -2.9, MITF inh 64.8, Hedgehog inh inconclusive and NOMO-1 viab 114.3*.
For Cn1c(SCC(=O)Nc2cc(Cl)c(Cl)cc2Cl)nnc1-c1ccccc1 the results were PD-1 reverse act 0.4, MITF inh 31.2 and NOMO-1 viab 4.9.
Screening C[C@@H]1CN([C@H](C)CO)C(=O)c2cccc(NC(=O)Nc3ccccc3)c2O[C@@H]1CN(C)C(=O)Nc1ccc(C(F)(F)F)cc1 returned PD-1 reverse act -1.2, MITF inh -5.5, Hedgehog inh 13.4 and NOMO-1 viab 16.1.
Screening FC(F)(F)c1nnc(Nc2cccnc2)s1 returned PD-1 reverse act 1.3, MITF inh 6.9, Hedgehog inh -8.3 and NOMO-1 viab -21.9.
C=CCN(CC=C)CC(O)Cn1cnc2c1c(=O)n(C)c(=O)n2C (centres undefined) was read as PD-1 reverse act 3.3, MITF inh -15.3, Hedgehog inh 18.0 and NOMO-1 viab -17.6.
Screening C[C@@H]1CN([C@H](C)CO)C(=O)c2cccc(NC(=O)c3nc4ccccc4s3)c2O[C@@H]1CN(C)S(=O)(=O)c1ccc(Cl)cc1 returned PD-1 reverse act -1.5, MITF inh 4.6, Hedgehog inh 33.2 and NOMO-1 viab 64.8.
For CC(C)=CCc1c2c(c3occ(-c4ccc(O)cc4)c(=O)c3c1O)C=CC(C)(C)O2 the results were MITF inh 37.4, Hedgehog inh 50.9 and NOMO-1 viab 106.6*.
For O=C1c2ccccc2NC(c2ccccc2)N1N=C1CCCCCC1 (centres undefined) the results were PD-1 reverse act 0.0, MITF inh -19.4, Hedgehog inh -43.5 and NOMO-1 viab 14.9.
Screening Oc1ccccc1-c1cc(-c2ccc3c(c2)OCO3)cc(-c2ccccc2)n1 returned PD-1 reverse act 0.6, MITF inh -7.2, Hedgehog inh -11.4 and NOMO-1 viab 32.5.
C[C@H]1CN([C@@H](C)CO)C(=O)c2cc(NC(=O)Nc3ccc4c(c3)OCO4)ccc2O[C@@H]1CN(C)Cc1ccc2c(c1)OCO2 was read as PD-1 reverse act 1.1, MITF inh 1.6, Hedgehog inh 23.4 and NOMO-1 viab 26.8.
C[C@H]1CN([C@@H](C)CO)C(=O)c2cccc(NC(=O)Nc3ccc(F)cc3)c2O[C@@H]1CN(C)Cc1ccc(Cl)c(Cl)c1 was read as MITF inh 31.9, Hedgehog inh -6.9 and NOMO-1 viab 108.8*.
For C[C@@H]1CN([C@H](C)CO)C(=O)c2cccc(NC(=O)Nc3ccc(C(F)(F)F)cc3)c2O[C@H]1CN(C)C(=O)Nc1ccccc1 the results were PD-1 reverse act -2.5, MITF inh 12.2, Hedgehog inh -13.8 and NOMO-1 viab 93.3*.
For C[C@@H]1CN([C@@H](C)CO)C(=O)c2cccc(NC(=O)Nc3ccccc3)c2O[C@@H]1CN(C)Cc1ccc(C(=O)Nc2ccccc2N)cc1 the results were PD-1 reverse act -0.4, MITF inh 28.6 and NOMO-1 viab 140.5*.
Cc1cc(C)c(C#N)c(SCC(O)CS(=O)(=O)c2ccc(C(C)(C)C)cc2)n1 (centres undefined) was read as PD-1 reverse act 0.5, MITF inh 5.0 and NOMO-1 viab 24.4.
